The text below walks through data of PubChem BioAssay (NCATS).

Results filed as inconclusive are left out. The source made the active and inactive calls. Calls come from the whole dose curve; as a rule, active = well fitted curve in the direction sought with a large enough effect; inconclusive = small, poorly fitted or top-dose-only effect, or another doubt; inactive = no such curve, though single readings can be large; an effect the other way counts as inactive or inconclusive.

One assay concerns UISO. Nature of the assay: qHTS assay to identify novel small-molecules to repurpose for Merkel cell carcinoma treatment (AID 1296009). Note: nearly all actives have a fitted effect of over 60% in size. To be noted: MCC and control cell lines, CellTiter-Glo viability, 72 h; series mostly up to 46 µM. Summed up: (§1)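 Cells were treated for 72 hr at 37 degree celsius with compounds in 8- or 11-point dose response. Viability was read by CellTiter-Glo luminescence, normalized to no-cell (cytotoxicity) and DMSO controls.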
For orientation: qHTS replaces the single test concentration by a dilution series.

The test system of another assay is WaGa. The description is as above. Conditions: MCC and control cell lines, CellTiter-Glo viability, 72 h; series mostly up to 46 µM. Put shortly: as §1
(In ATP-based viability assays light output follows the ATP content of the culture.)

Another assay concerns C33A. Nature of the assay: Primary qHTS to identify gynecologic anti-cancer compounds using libraries of approved drugs and bioactive compounds (AID 1345084). Note: nearly all actives have a fitted effect of over 55% in size. Note: potency is the fitted concentration of half-maximal effect. To be noted: Gynecologic cancer cell panel viability, ATPlite luminescence, 48 h; series mostly up to 57.5 µM. Summed up:
(§2)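 Cells, 1,000 per well, were allowed to settle for 16 h at 37 C before compound addition. Five concentrations were tested for 48 h, and viability was read by ATPlite luminescence after 15 min at room temperature.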

A further assay concerns CAOV3. Described as above. Conditions: Gynecologic cancer cell panel viability, ATPlite luminescence, 48 h; series mostly up to 57.5 µM. Put shortly: as §2
The next assay relates to CASKI. Described as above. To be noted: Gynecologic cancer cell panel viability, ATPlite luminescence, 48 h; series mostly up to 57.5 µM. Put shortly: as §2
Another assay deals with Es-2. The assay is described as above. Conditions: Gynecologic cancer cell panel viability, ATPlite luminescence, 48 h; series mostly up to 57.5 µM. Summed up:
as §2

For a further assay, the system named is HeLa. The assay is described as above. Conditions: Gynecologic cancer cell panel viability, ATPlite luminescence, 48 h; series mostly up to 57.5 µM. Put shortly:
as §2

The next assay relates to Hek293T. The assay is described as above. Conditions: Gynecologic cancer cell panel viability, ATPlite luminescence, 48 h, control line for the selectivity index; series mostly up to 57.5 µM. Summed up:
as §2

The next assay deals with JEG-3. Described as above. To be noted: Gynecologic cancer cell panel viability, ATPlite luminescence, 48 h; series mostly up to 57.5 µM. Summed up: as §2
Another assay has as its system NIH3T3. Nature of the assay: qHTS assay to identify novel small-molecules to repurpose for Merkel cell carcinoma treatment (AID 1296009). Note: nearly all actives have a fitted effect of over 60% in size. To be noted: MCC and control cell lines, CellTiter-Glo viability, 72 h; at 44.8 µM (top of the series). Summed up: as §1

Take `CN(C)CCCSc1ccccc1NC(=O)/C=C/c1ccccc1`: the molecule was classed as inactive in the assay with UISO and in the assay with WaGa. Moreover, the Potency entry in the assay with C33A, in the assay on CAOV3, in the assay on CASKI, in the assay with Es-2, in the assay on HeLa and with Hek293T was “inactive” each time. In addition, in the assay with JEG-3, the Potency entry is “inactive”.
`C=C1[C@H](CO)[C@@H](O)C[C@@H]1n1cnc2c(=O)[nH]c(N)nc21`: the Potency result with C33A, in the assay on CAOV3, with CASKI, in the assay on Es-2, with HeLa and in the assay with Hek293T was “inactive” in each case. Moreover, the Potency entry in the assay on JEG-3 is “inactive”.
As for `Nc1ccc(N=Nc2ccccc2)c(N)n1`, the outcome in the assay with UISO and in the assay with WaGa was inactive. Besides, the Potency entry in the assay with C33A, with CAOV3, with CASKI, in the assay on Es-2, with Hek293T and in the assay on JEG-3 was “inactive” throughout.
For `C/C(=C\C(=O)OCCCCCCCCC(=O)O)C[C@@H]1OC[C@H](C[C@@H]2O[C@H]2[C@@H](C)[C@H](C)O)[C@@H](O)[C@H]1O`, the Potency result with C33A, in the assay with CAOV3, in the assay with CASKI, with Es-2, in the assay with HeLa and in the assay on Hek293T was “inactive” in each case. The Potency entry in the assay with JEG-3 is “inactive”.
Take `C[C@H]1O[C@@H](O[C@H]2[C@@H](O)C[C@H](O[C@H]3[C@@H](O)C[C@H](O[C@H]4CC[C@@]5(C)[C@H](CC[C@@H]6[C@@H]5C[C@@H](O)[C@]5(C)[C@@H](C7=CC(=O)OC7)CC[C@]65O)C4)O[C@@H]3C)O[C@@H]2C)C[C@H](O)[C@@H]1O`: the Potency is 79.4 nM (active) in the assay on C33A; 282 nM (active) in the assay with CAOV3; 447 nM (active) in the assay on CASKI; 316 nM (active) in the assay on Es-2; 282 nM (active) with HeLa; 316 nM (active) in the assay with Hek293T.
`Oc1ccc(/C=C/c2cc(O)cc(O)c2)cc1`: in the assay with UISO, the call was inactive. Also, the Potency in the assay on Es-2 is 25100 nM (active).
`CCN(CC)CCOCCOC(=O)C(CC)(CC)c1ccccc1`: the Potency result with C33A, in the assay with CAOV3, in the assay with CASKI, in the assay on Es-2, with HeLa and with Hek293T was “inactive” each time. Further, in the assay with JEG-3, the Potency result was “inactive”.
`CO[C@H]1C[C@@H]2CC[C@@H](C)[C@@](O)(O2)C(=O)C(=O)N2CCCC[C@H]2C(=O)O[C@H]([C@H](C)C[C@@H]2CC[C@@H](OC(=O)C(C)(CO)CO)[C@H](OC)C2)CC(=O)[C@H](C)/C=C(\C)[C@@H](O)[C@@H](OC)C(=O)[C@H](C)C[C@H](C)/C=C/C=C/C=C/1C`: the Potency entry with C33A, in the assay with CAOV3, with CASKI, with Es-2, in the assay on HeLa and in the assay with Hek293T was “inactive” each time. Further, the Potency result in the assay on JEG-3 is “inactive”.
Regarding `O=C(OCc1ccccc1)c1ccc(O)cc1`, the molecule was classed as inactive in the assay on UISO and with WaGa. Further, the Potency result with C33A, in the assay with CAOV3, in the assay with CASKI, with Es-2, in the assay with HeLa and with Hek293T was “inactive” each time. The Potency result in the assay on JEG-3 is “inactive”.
As to `C=C1CC[C@H](O)CC1=C/C=C1\CCC[C@]2(C)[C@@H]([C@H](C)/C=C/[C@H](C)C(C)C)CC[C@@H]12`, the Potency entry with C33A, in the assay with CAOV3, in the assay on CASKI, in the assay with Es-2, with HeLa and with Hek293T was “inactive” throughout. Besides, the Potency result with JEG-3 is “inactive”.
Take `N[C@@H](Cc1cc(I)c(Oc2ccc(O)c(I)c2)c(I)c1)C(=O)O`: the Potency entry in the assay on C33A, in the assay with CASKI, in the assay with Es-2, in the assay with HeLa, in the assay on Hek293T and in the assay with JEG-3 was “inactive” throughout.
For `CC(=O)Oc1cccc2c1C(=O)c1c(OC(C)=O)cc(C(=O)O)cc1C2=O`, the call with UISO was inactive. Moreover, the Potency entry in the assay with C33A, in the assay with Es-2, in the assay with HeLa and in the assay with JEG-3 was “inactive” throughout.
On to `CC1CC(OC(=O)C(O)c2ccccc2)CC(C)(C)C1` (configuration not stated), for which the Potency result in the assay with C33A, with CAOV3, with CASKI, in the assay on Es-2, with HeLa and in the assay with Hek293T was “inactive” each time. In the assay with JEG-3, the Potency entry is “inactive”.
Regarding `CC(C)(C)c1ccc(CN2CCN(C(c3ccccc3)c3ccc(Cl)cc3)CC2)cc1` (configuration not stated), the result in the assay with NIH3T3 was inactive. For the same molecule, the Potency entry with C33A, in the assay with CAOV3, in the assay on CASKI, in the assay with Es-2, in the assay with HeLa and in the assay on Hek293T was “inactive” throughout. Further, the Potency result in the assay on JEG-3 was “inactive”.
Take `COc1ccc(C[C@H](C)NC[C@@H](O)c2ccc(O)c(NC=O)c2)cc1`: the Potency entry in the assay with C33A, in the assay with CAOV3, in the assay on CASKI, with HeLa and in the assay with JEG-3 was “inactive” in each case.
For `O=C(O)Cc1cc(I)c(Oc2ccc(O)c(I)c2)c(I)c1`, the outcome in the assay on NIH3T3 was inactive. The Potency result with C33A, in the assay on CAOV3, in the assay with CASKI, with Es-2, with HeLa and in the assay on Hek293T was “inactive” each time. Moreover, the Potency entry in the assay on JEG-3 is “inactive”.
As to `O=C(O)CCC(=O)c1ccc(-c2ccccc2)cc1`, the outcome in the assay on UISO and in the assay with WaGa was inactive. The Potency entry in the assay with C33A, in the assay on CAOV3, in the assay with CASKI, with Es-2, in the assay on HeLa and in the assay on Hek293T was “inactive” throughout. The Potency result in the assay on JEG-3 was “inactive”.
`COc1ccc2nc(NC(=O)Nc3ccccc3)sc2c1`: the outcome with UISO was inactive. The Potency in the assay on CASKI is 12600 nM (active); in the assay on Es-2, 8910 nM (active); with Hek293T it was 14100 nM (active); in the assay on JEG-3 it was 20000 nM (active).
Regarding `CC(=O)Nc1ccc(NC(=S)NC(=O)c2ccc(C(C)(C)C)cc2)cc1`, the Potency result in the assay with C33A, in the assay with CAOV3, in the assay with CASKI, with HeLa and with JEG-3 was “inactive” in each case.
For `C[C@]12CC[C@@H]3c4ccc(OC(=O)c5ccccc5)cc4CC[C@H]3[C@@H]1CC[C@@H]2O`, the outcome in the assay on NIH3T3 was inactive. Moreover, the Potency entry in the assay with C33A, in the assay with CAOV3, in the assay with CASKI, with Es-2, in the assay with Hek293T and in the assay on JEG-3 was “inactive” in each case.
Take `O=C1c2ccccc2C(=O)c2c1ccc(O)c2O`: the molecule was called inactive in the assay with UISO. The Potency result with C33A, in the assay with CAOV3, with CASKI, with Es-2, in the assay with HeLa and in the assay on Hek293T was “inactive” each time. In addition, the Potency entry in the assay on JEG-3 is “inactive”.
